PubChem BioAssay AID2685 (National Center for Advancing Translational Sciences (NCATS), 2010)
Out of some 320,000 compounds screened, about 2,100 (0.66%) were called active. Inconclusive results (about 53%) are left out. The sample holds actives, similar compounds and a random draw of the others, so the mix is not that of the screen. The call rests on the fitted dose curve; in most records, active means well fitted inhibition curve with a large enough effect in the signal ratio, with a control signal flat (not every such curve was filed as active); inconclusive means small, poorly fitted or top-dose-only effect, or effect the other way, or a change in a side signal; inactive means flat fitted curve, though single readings scatter; the % refers to the signal ratio.

assay: qHTS Assay for Lipid Storage Modulators in Drosophila S3 Cells; settings: BODIPY lipid droplet fluorescence, 18-24 h, cells fed with added oleic acid; cell number change: measured here: cell count max response; series mostly up to 46.1 µM; lipid storage change, negative = inhibition: at the top concentration;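 on cell number change: cells counted by Cell Tracker Red CMTPX staining in the red channel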; on lipid storage change, negative = inhibition: on the % scale 0 is the no-effect control and ±100 the full control effect
Procedure, shortened: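 Drosophila S3 cells got compounds at several concentrations plus oleic acid (400 uM solution). Laser-scanning cytometry with 488 nm excitation read lipid droplets at 500-530 nm and cells at 575-640 nm. Percent activity was relative to 20 uM Triacsin C.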
Potency means the concentration at half of the fitted maximal effect.

Row | SMILES | lipid storage change, negative = inhibition | cell number change | outcome | Potency
1 | CCCCn1c(CN2CCN(c3cccc(Cl)c3)CC2)nc2c1c(=O)n(C)c(=O)n2C |  |  | inactive | 
2 | c1ccc(-c2cn(C[C@H]3CC[C@@H]([C@@H]4CC[C@H](Cn5cc(-c6ccccc6)nn5)O4)O3)nn2)cc1 | -0.0556% (inactive) | -7.49% |  | 
3 | Cc1ccc(N(CC(O)CN(C)C)S(=O)(=O)c2ccccc2)cc1 (centres undefined) |  | 1.33% |  | 5.17 µM (active)
4 | CCOC(=O)c1cc(C)n(S(=O)(=O)c2ccc(C)cc2)c1C | -11.4% (inactive) | -10.7% |  | 
5 | Cc1c(NC(=O)C(C)N2CC(C)OC(C)C2)c(=O)n(-c2ccccc2)n1C (centres undefined) |  | 11.9% |  | 7.31 µM (active)
6 | COc1ccc(OCCC(=O)OCC(=O)Nc2ccc(S(=O)(=O)N3CCOCC3)cc2)cc1 | -12.5% (inactive) | -18.9% |  | 
7 | O=C(O)CSc1cccc2cccnc12 | 8.73% [at 9.22 µM] (inactive) | 8.53% |  | 
8 | CC(C)(C)NC(=O)NC(=O)COC(=O)C1=COCCO1 | -1.3% (inactive) | -19.1% |  | 
9 | O=C(Nc1ccc(N2CCCC2)c(Cl)c1)c1ccc([N+](=O)[O-])o1 | -19.2% (inactive) | 2.06% |  | 
10 | CCOc1ccccc1C(=O)N[C@H](C(=O)OCc1cc(=O)oc2cc(C)ccc12)C(C)C |  | 1.89% | inactive | 
11 | COc1ccc(N(CC(=O)N/N=C/c2cccnc2)S(=O)(=O)c2ccc(C)cc2)cc1OC |  | -15.9% | inactive | 
12 | CCOc1ccccc1C(=O)N/N=C/c1coc2ccc(C)cc2c1=O |  | -20.2% |  | 10.3 µM (active)
13 | Cc1cc(NC(=O)c2ccc(S(=O)(=O)N3CCOCC3)cc2)nc2c1c(=O)oc1ccccc12 |  | -0.276% | inactive | 
14 | Cc1nc(C)c(-c2csc(Nc3cccc(O)c3)n2)s1 | 8.45% (inactive) | -15.3% |  | 
15 | Cc1nc(-c2ccccc2)sc1-c1nc(-c2ccncc2)ncc1S(=O)(=O)c1ccccc1 | -6.13% (inactive) | 12.5% |  | 
16 | CCN(CC)C(=O)COC(=O)c1ccc(O)cc1 |  | 4.39% |  | 20.6 µM (active)
17 | CN(Cc1ccccc1)CC(O)COc1ccc(CNCCOc2cccnc2)cc1 (centres undefined) |  | 3.58% | inactive | 
18 | COc1ccc(CNC(=O)OCCN2CCN(S(=O)(=O)c3ccc(C)cc3)CCC2=O)cc1 |  | 22.9% | inactive | 
19 | COc1ccccc1NC(=S)NCc1ccc(F)cc1 |  | -1.4% |  | 11.6 µM (active)
20 | CCN(Cc1ccccc1)C(=O)COC(=O)c1cnc(C)cn1 | -29.5% (inactive) |  |  | 
21 | O=C(COC(=O)c1ccc(NS(=O)(=O)c2ccc(F)c(F)c2)cc1)NCC1CCCO1 (centres undefined) |  | 10.2% | inactive | 
22 | O=C(c1ccc(CS(=O)c2cccc(Cl)c2)o1)N1CCN(c2ccccn2)CC1 (centres undefined) |  | -26.2% |  | 18.4 µM (active)

Row | SMILES | lipid storage change, negative = inhibition | cell number change | outcome | Potency
23 | COCCCn1c(-c2ccc(OC)cc2)nc2nc3ccccc3nc21 |  | 5.75% | inactive | 
24 | CC(=O)Nc1cccc(C(=O)Nc2cccc3ncccc23)c1 |  | -6.58% | inactive | 
25 | O=C(Nc1ccc(C2CCCCC2)cc1)C1CCN(c2ncccn2)CC1 |  | -8.69% | inactive | 
26 | Cc1ccc(S(=O)(=O)NN2C(=O)c3ccccc3NC2c2ccccc2)cc1 (centres undefined) | 0.893% (inactive) | 14.4% |  | 
27 | COc1ccc(Cc2noc(CN3CCN(Cc4csc(C)n4)CC3)n2)cc1OC | 19.7% (inactive) | 3.13% |  | 
28 | COc1ccc(NC(=O)/C=C/c2ccc(Br)o2)cn1 | 0.369% (inactive) | 2.5% |  | 
29 | CCOc1ccc(CCNC(=O)c2cccc(-n3cnnn3)c2)cc1OCC |  | -24.8% |  | 0.0731 µM (active)
30 | Nc1nc(-c2ccccc2)cn1/N=C/c1ccccc1 | 18.1% (inactive) | 9.59% |  | 
31 | Cc1cc(S(=O)(=O)NCC(C)C)ccc1OCC(=O)NCc1ccco1 |  | 21.6% | inactive | 
32 | O=C(NCc1ccccc1F)c1cccc(S(=O)(=O)N2CCCCCC2)c1 | -28% (inactive) | 6.02% |  | 
33 | CCOC(=O)/C(C#N)=C/c1cc2cc(C)c(C)cc2nc1Cl |  | -0.849% | inactive | 
34 | Cc1cc(/C=N/Nc2nc(N3CCOCC3)nc(N3CCOCC3)n2)c(C)n1-c1ccccc1 |  | 2.32% | inactive | 
35 | Cc1nnc(NC(=O)CSc2nc3ccccc3o2)s1 | -5.01% (inactive) | -14% |  | 
36 | COc1ccc(NC(C)=O)cc1S(=O)(=O)NC(Cc1ccccc1)C(=O)O (centres undefined) | 17.4% (inactive) | -4.53% |  | 
37 | Cc1ccc(C(=O)Nc2ncc([N+](=O)[O-])s2)cc1 |  | -15.4% |  | 23.1 µM (active)
38 | COC(=O)CN1C(=O)NC2(CCCc3ccccc32)C1=O (centres undefined) | -10.4% (inactive) | 1.11% |  | 
39 | CCOc1ccccc1N(CC(=O)NCC1CCCO1)C(=O)CCC(=O)Nc1cc(C)on1 (centres undefined) |  | 6.09% | inactive | 
40 | CC(C)(C)n1ncc2c(=O)n(Cc3c(F)cccc3Cl)cnc21 | 0.516% (inactive) | 4.75% |  | 
41 | CC(=O)c1sc(Nc2ccc(C)cc2)nc1C |  | 7.99% | inactive | 
42 | CN1c2ccccc2C(O)=C(C(=O)Nc2ccccc2)S1(=O)=O | 15.4% (inactive) |  |  | 
43 | CCOC(=O)Cc1csc(NC(=S)NC(=O)c2ccc(F)cc2)n1 |  | -14.9% |  | 10.3 µM (active)
44 | Cc1[nH]c2ccccc2c1/C=C(\C#N)C(=O)NC1CC1 |  |  | inactive | 
